Measured values reported in PubChem BioAssay (NCATS).
Inconclusive results are not listed. The source made the active and inactive calls. The call rests on the fitted dose curve.

Experiment: VSVG counterscreen qHTS to identify inhibitors of SARS-CoV-2 cell entry (AID 1645847); further: nearly all actives have a fitted effect of over 65% in size
Conditions: VSV-G pseudotyped particle entry, luciferase; series mostly up to 57.2 µM
How it was run: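 Expi293F/hACE2 cells, overnight plating; cpd 1 h, 37C/5% CO2; + VSV-G PP (MLV pseudotyping), 48 h; supernatant removed, Bright-Glo luciferase read. Norm: VSV-G PP and bald PP wells.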
Potency means the concentration at half of the fitted maximal effect.

Structure (SMILES)	Potency
CC(=O)Oc1ccccc1C(=O)Nc1ncc([N+](=O)[O-])s1	1.08 µM (active)
CCCc1cc(=O)[nH]c(=S)[nH]1	inactive
CC/C(=C(\c1ccccc1)c1ccc(OCCN(C)C)cc1)c1ccccc1	49.4 µM (active)
